Data taken from PubChem BioAssay (Tox21).
Records with an inconclusive call do not appear. Activity calls are given as the source filed them. Unless noted, calls come from the whole dose curve; as a rule, active = well fitted curve in the direction sought with a large enough effect in the repeat runs; inconclusive = weak or mixed curves; inactive = flat fitted curve, though single readings scatter.

Tests used:
[1] = qHTS assay to test for compound auto fluorescence at 535 nm (green) in HEK293 cells (AID 720680)
[2] = qHTS assay to test for compound auto fluorescence at 460 nm (blue) in HEK293 cell free culture (AID 720681)
Outline: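 Compounds were added to cell-free DMEM with 10% FBS and fluorescence read directly. The blue channel used 405 nm excitation and 460 nm emission, with triamterene as the reference fluorophore.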

[3] = qHTS assay to test for compound auto fluorescence at 535 nm (green) in HEK293 cell free culture (AID 720682)
Outline: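 No cells present: wells hold DMEM supplemented with 10% FBS, into which compound or vehicle is pinned. Green emission is then recorded (485 nm excitation, 535 nm emission) and scaled to fluorescein.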

[4] = qHTS assay to test for compound auto fluorescence at 590 nm (red) in HEK293 cell free culture (AID 720683)
Outline: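 Cell-free wells of DMEM with 10% FBS received compound, and intrinsic fluorescence was read at excitation/emission 540/590 nm. Values expressed as equivalence to Rose Bengal sodium.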

[5] = qHTS assay to test for compound auto fluorescence at 535 nm (green) in HepG2 cell free culture (AID 720686)
[6] = qHTS assay to test for compound auto fluorescence at 460 nm (blue) in HepG2 cells (AID 720687)
Outline: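 HepG2 cells in MEM with 10% FBS, attached overnight at 37 C, were exposed to compound or DMSO for 1 hr at 37 C, 5% CO2. Blue fluorescence was read at 405/460 nm, with triamterene as reference fluorophore.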

[7] = target: Glucocorticoid receptor (Homo sapiens) (UniProt P04150); test: qHTS assay to identify small molecule agonists of the glucocorticoid receptor (GR) signaling pathway (AID 720691; active = well fitted activation curve with a large enough effect in the signal ratio in the repeat runs, not every such curve was filed as active; the % refers to the signal ratio; note: potency is the fitted concentration of half-maximal effect)
Glucocorticoid receptor (Homo sapiens), sequence (P04150 whole entry, looked up): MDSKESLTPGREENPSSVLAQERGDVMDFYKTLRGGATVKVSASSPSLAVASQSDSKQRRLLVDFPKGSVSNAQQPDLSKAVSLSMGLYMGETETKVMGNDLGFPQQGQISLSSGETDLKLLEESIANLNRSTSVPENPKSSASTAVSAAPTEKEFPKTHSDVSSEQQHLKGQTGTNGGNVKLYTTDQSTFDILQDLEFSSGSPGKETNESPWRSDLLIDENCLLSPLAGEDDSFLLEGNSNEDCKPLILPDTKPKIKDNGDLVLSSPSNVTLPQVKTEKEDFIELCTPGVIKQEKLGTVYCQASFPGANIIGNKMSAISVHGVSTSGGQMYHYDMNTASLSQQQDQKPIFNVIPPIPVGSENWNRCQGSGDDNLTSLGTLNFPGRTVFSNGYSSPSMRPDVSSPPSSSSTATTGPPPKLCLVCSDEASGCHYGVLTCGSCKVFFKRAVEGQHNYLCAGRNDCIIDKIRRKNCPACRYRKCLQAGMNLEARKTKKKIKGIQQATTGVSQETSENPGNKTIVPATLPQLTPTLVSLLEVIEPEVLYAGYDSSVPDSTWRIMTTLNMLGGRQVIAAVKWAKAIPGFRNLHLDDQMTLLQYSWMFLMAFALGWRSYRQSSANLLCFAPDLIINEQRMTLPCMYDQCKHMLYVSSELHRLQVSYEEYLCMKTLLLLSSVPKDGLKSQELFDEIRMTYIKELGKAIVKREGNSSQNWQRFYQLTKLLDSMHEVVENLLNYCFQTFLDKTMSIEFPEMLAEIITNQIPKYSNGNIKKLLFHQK
Outline: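 GR-bla HeLa cells (beta-lactamase reporter under glucocorticoid response element) were plated 4 h at 37 C/5% CO2, given compounds in DMSO, and incubated 18 h at 37 C. LiveBLAzer B/G FRET substrate was added for 2 h at room temperature, then fluorescence intensity read.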

[8] = target: Glucocorticoid receptor (Homo sapiens) (UniProt P04150); test: qHTS assay to identify small molecule antagonists of the glucocorticoid receptor (GR) signaling pathway (AID 720692; active = well fitted inhibition curve with a large enough effect in the signal ratio in the repeat runs, not every such curve was filed as active; the % refers to the signal ratio)
Outline: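 GR-bla HeLa cells (beta-lactamase reporter under glucocorticoid response element) were pre-plated 4 h at 37 C, treated with compounds plus 5 nM dexamethasone (final) for 18 h, then read by LiveBLAzer B/G FRET fluorescence after 2 h.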

[9] = qHTS assay to test for compound auto fluorescence at 460 nm (blue) in HepG2 cell free culture (AID 720685)
Outline: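 Compound (23 nL) or DMSO pinned into cell-free MEM with 10% FBS; blue fluorescence read at 405/460 nm excitation/emission, expressed as auto-fluorescence equivalency to triamterene.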

[10] = qHTS assay to test for compound auto fluorescence at 590 nm (red) in HepG2 cell free culture (AID 720684)
Outline: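 Compound was pinned into wells holding MEM with 10% FBS and no cells, and red fluorescence was read at Ex/Em 540/590 nm. Signal is expressed as auto fluorescence equivalency relative to Rose Bengal sodium.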
% is set by controls: 0 for no effect and ±100 for the full control effect.

CO[Si](CCCOCC1CO1)(OC)OC (stereo not drawn)
inactive: outcome [1] | outcome [2] | outcome [3] | outcome [4] | outcome [5] | outcome [6] | Potency [7] | Potency [8]

CCc1nccnc1CC
inactive: outcome [1] | outcome [2] | outcome [3] | outcome [4] | outcome [9] | outcome [5] | outcome [6]

N=C(N)c1ccc(OCCCOc2ccc(C(=N)N)cc2)cc1
inactive: outcome [1] | outcome [2] | outcome [3] | outcome [4] | outcome [9] | outcome [5] | outcome [6] | Potency [7]

Cc1cccc(C)c1NC(=O)C(C)N (stereo not drawn)
inactive: outcome [1] | outcome [2] | outcome [3] | outcome [4] | outcome [9] | outcome [5] | outcome [6] | Potency [7] | Potency [8]

CC1(C)CO[C@@H](CC(=O)O)CN1
inactive: outcome [1] | outcome [2] | outcome [3] | outcome [4] | outcome [9] | outcome [5] | outcome [6] | Potency [7]

CCCc1cc(C(N)=S)ccn1
inactive: outcome [1] | outcome [2] | outcome [3] | outcome [4] | outcome [9] | outcome [5] | outcome [6] | Potency [7]

CCOC(=O)CCC(C)=O
inactive: outcome [1] | outcome [2] | outcome [3] | outcome [4] | outcome [10] | outcome [5] | outcome [6] | Potency [7] | Potency [8]

CCOC(=O)C(=O)OCC
inactive: outcome [1] | outcome [2] | outcome [3] | outcome [4] | outcome [5] | outcome [6] | Potency [7] | Potency [8]

C1OCOCO1
inactive: outcome [1] | outcome [2] | outcome [3] | outcome [4] | outcome [9] | outcome [5] | outcome [6] | Potency [7] | Potency [8]

COC(=O)c1ccc(C)cc1C1=NC(C)(C(C)C)C(=O)N1 (stereo not drawn)
inactive: outcome [1] | outcome [2] | outcome [3] | outcome [4] | outcome [9] | outcome [5] | outcome [6] | Potency [7] | Potency [8]

FC1(F)C(F)(F)C(F)(F)C2(F)C(F)(F)C(F)(F)C(F)(F)C(F)(F)C2(F)C1(F)F (stereo not drawn)
inactive: outcome [1] | outcome [2] | outcome [3] | outcome [4] | outcome [9] | outcome [5] | outcome [6] | Potency [7]

CCCCCCOC(=O)CCCCC(=O)OCCCCCC
inactive: outcome [1] | outcome [2] | outcome [3] | outcome [4] | outcome [5] | outcome [6]

NS(=O)(=O)c1ccccc1Cl
inactive: outcome [1] | outcome [2] | outcome [3] | outcome [4] | outcome [5] | outcome [6]

C=CCOCC(CC)(CO)COCC=C
inactive: outcome [1] | outcome [2] | outcome [3] | outcome [4] | outcome [9] | outcome [5] | outcome [6] | Potency [7]

Nc1c[n+](N2CCOCC2)no1
inactive: outcome [1] | outcome [2] | outcome [3] | outcome [4] | outcome [9] | outcome [5] | outcome [6] | Potency [7] | Potency [8]

CN(C)CCCNCCCN(C)C
inactive: outcome [1] | outcome [2] | outcome [3] | outcome [4] | outcome [9] | outcome [5] | outcome [6] | Potency [7] | Potency [8]

CC(=O)c1ccccc1O
inactive: outcome [1] | outcome [2] | outcome [3] | outcome [4] | outcome [9] | outcome [5] | outcome [6]

CCOC(=O)Nc1ccc(NCc2ccc(F)cc2)nc1N
inactive: outcome [1] | outcome [3] | outcome [4] | outcome [10] | outcome [5] | Potency [7] | Potency [8]

Cn1cc(S(C)=O)c(=O)c2ccc(F)cc21 (stereo not drawn)
inactive: outcome [1] | outcome [2] | outcome [3] | outcome [4] | outcome [9] | outcome [5] | outcome [6] | Potency [7] | Potency [8]

N#Cc1ccc(C2CCCc3cncn32)cc1 (stereo not drawn)
inactive: outcome [1] | outcome [2] | outcome [3] | outcome [4] | outcome [9] | outcome [5] | outcome [6] | Potency [7] | Potency [8]

CCOC(=O)CC(C)=O
inactive: outcome [1] | outcome [2] | outcome [3] | outcome [4] | outcome [5] | outcome [6]

O=C(O)CNC(=O)c1ccc([N+](=O)[O-])cc1
inactive: outcome [1] | outcome [2] | outcome [3] | outcome [4] | outcome [9] | outcome [5] | outcome [6]

CCN(CC)CCOCCOC(=O)C1(c2ccccc2)CCCC1
inactive: outcome [1] | outcome [2] | outcome [3] | outcome [4] | outcome [9] | outcome [5] | outcome [6] | Potency [7]

CCn1ccnc1CC1COc2ccccc2O1 (stereo not drawn)
inactive: outcome [1] | outcome [2] | outcome [3] | outcome [4] | outcome [9] | outcome [5] | outcome [6] | Potency [7]

CC(C)(C)c1nnc(NS(=O)(=O)c2ccccc2)s1
inactive: outcome [1] | outcome [2] | outcome [3] | outcome [4] | outcome [9] | outcome [5] | outcome [6] | Potency [7] | Potency [8]

CC(C)NC(=O)NC(C)C
inactive: outcome [1] | outcome [2] | outcome [3] | outcome [4] | outcome [9] | outcome [5] | outcome [6] | Potency [7]

CCC(C)S (stereo not drawn)
inactive: fluorescence, % of fluorescein [1] 0.0934% [at 3.72 µM] | fluorescence, % of fluorescent control [2] 0.0638% [at 3.72 µM] | activity change [3] -0.0524% [at 3.72 µM] | fluorescence, % of fluorescent control [4] -0.0589% [at 3.72 µM] | fluorescence, % of fluorescent control [9] -0.0422% [at 3.72 µM] | fluorescence, % of fluorescein control [5] 0.0002% [at 3.72 µM] | fluorescence, % of fluorescent control [6] -0.0637% [at 3.72 µM] | activation [7] -0.406% [at 3.1 µM] | activity change, negative = inhibition [8] 1.31% [at 3.15 µM]

O=C1CCCCCCCCCCCN1
inactive: outcome [1] | outcome [2] | outcome [3] | outcome [4] | outcome [10] | outcome [5] | outcome [6] | Potency [7] | Potency [8]

NC(CSCC(=O)O)C(=O)O (stereo not drawn)
inactive: outcome [1] | outcome [2] | outcome [3] | outcome [4] | outcome [9] | outcome [5] | outcome [6]

Oc1ccc(C2CNCCc3c2cc(O)c(O)c3Cl)cc1 (stereo not drawn)
inactive: outcome [1] | outcome [2] | outcome [3] | outcome [4] | outcome [9] | outcome [5] | outcome [6] | Potency [7] | Potency [8]

CCOC(C)(C)C
inactive: outcome [1] | outcome [2] | outcome [3] | outcome [4] | outcome [9] | outcome [5] | outcome [6]

CN1CCC(=C2c3ccccc3CC(=O)c3sccc32)CC1
inactive: outcome [1] | outcome [2] | outcome [3] | outcome [4] | outcome [10] | outcome [5] | outcome [6] | Potency [7] | Potency [8]

Nc1ccc(S(=O)(=O)Nc2ccnn2-c2ccccc2)cc1
inactive: outcome [1] | outcome [2] | outcome [3] | outcome [4] | outcome [10] | outcome [5] | outcome [6] | Potency [7] | Potency [8]

Nc1ccccc1S(=O)(=O)O
inactive: outcome [1] | outcome [2] | outcome [3] | outcome [4] | outcome [9] | outcome [5] | outcome [6]

Cc1cccn2c(=O)c(-c3nnn[nH]3)cnc12
inactive: outcome [1] | outcome [2] | outcome [3] | outcome [4] | outcome [9] | outcome [5] | outcome [6] | Potency [7] | Potency [8]

CCCC(=O)O[C@]1(C(=O)CO)CC[C@H]2[C@@H]3CCC4=CC(=O)CC[C@]4(C)[C@H]3[C@@H](O)C[C@@]21C
inactive: outcome [1] | outcome [2] | outcome [3] | outcome [4] | outcome [9] | outcome [5] | outcome [6]
active: Potency [7] 213 nM

OCCOc1ccc(OCCO)cc1
inactive: outcome [1] | outcome [2] | outcome [3] | outcome [4] | outcome [9] | outcome [5] | outcome [6] | Potency [7] | Potency [8]

CCOC(=O)[C@H](CCc1ccccc1)N[C@@H](C)C(=O)N1[C@H](C(=O)O)C[C@@H]2CCC[C@@H]21
inactive: outcome [1] | outcome [2] | outcome [3] | outcome [4] | outcome [5] | outcome [6] | Potency [7]

Cc1nc2c([nH]1)c(=O)n(C)c(=O)n2Cc1ccco1
inactive: outcome [2] | outcome [3] | outcome [4] | outcome [10] | outcome [5] | outcome [6] | Potency [7]
